{
  "source": "the supplement of paper PMC12340641",
  "data": [
    {"target": "IKZF1 (dCK*-IKZF1 fusion in HEK293FT) (UniProt Q13422)", "sequence (Q13422 whole entry, looked up, the tested form may be a part)": "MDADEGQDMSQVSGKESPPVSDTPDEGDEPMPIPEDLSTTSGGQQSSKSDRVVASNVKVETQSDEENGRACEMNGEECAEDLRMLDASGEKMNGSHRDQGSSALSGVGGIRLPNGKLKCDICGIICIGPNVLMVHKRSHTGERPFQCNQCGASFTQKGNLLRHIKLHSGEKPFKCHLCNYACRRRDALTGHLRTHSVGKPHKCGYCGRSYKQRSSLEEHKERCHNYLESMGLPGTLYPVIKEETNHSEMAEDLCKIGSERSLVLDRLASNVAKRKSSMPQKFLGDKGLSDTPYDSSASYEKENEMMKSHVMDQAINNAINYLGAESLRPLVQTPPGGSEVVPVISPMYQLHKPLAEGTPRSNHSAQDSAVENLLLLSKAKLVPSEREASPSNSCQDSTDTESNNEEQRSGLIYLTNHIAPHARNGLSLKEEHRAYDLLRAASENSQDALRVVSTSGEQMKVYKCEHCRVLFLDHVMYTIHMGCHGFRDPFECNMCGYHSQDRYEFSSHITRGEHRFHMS", "assay": "inhibition of IKZF1 HTRF signal (DMSO = 0%, pomalidomide 10 uM = 100%); higher = lower IKZF1 protein level", "conditions": "compound concentration: 5 uM, overnight (~20 h)", "procedure,_shortened": "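HEK293FT cells stably expressing a dCK*-IKZF1 fusion (2000/well, 384-well) were treated overnight at 37 °C with 5 μM compound in single wells. They were then lysed 30 min at room temperature, and lysate was incubated overnight with a commercial HTRF total-IKZF1 antibody kit. The time-resolved FRET ratio (665/620 nm) was background-subtracted. Percent inhibition of IKZF1 signal was normalised per plate to vehicle (0%) and a reference degrader (100%).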", "units": {"inhibition of IKZF1 HTRF signal": "%"}, "values": [
      {"smiles": "CCC(=N\\O)/C(C)=C/c1ccc(F)cc1", "inhibition of IKZF1 HTRF signal": 12.6},
      {"smiles": "O=C(O)c1ccc(S(=O)(=O)N(Cc2ccc(OC(F)(F)F)cc2)c2ncc(C(F)(F)F)cc2Cl)cc1", "inhibition of IKZF1 HTRF signal": -23.7},
      {"smiles": "O=C(Nc1ccc2[nH]ccc2c1)c1ccccc1", "inhibition of IKZF1 HTRF signal": -24.8},
      {"smiles": "Clc1ccc(C(Cn2ccnc2)OCc2csc3c(Cl)cccc23)c(Cl)c1", "note": "(stereo not drawn) [Sertaconazole nitrate]", "inhibition of IKZF1 HTRF signal": 20},
      {"smiles": "Cc1noc(C)c1-c1ccc(-c2cc(C(N)=O)c(NC(N)=O)s2)c(O[C@H]2CCNC2)c1", "inhibition of IKZF1 HTRF signal": -26},
      {"smiles": "CCCCCCCC/C=C\\CCCCCCCC(=O)NCCO", "note": "[oleoylethanolamide]", "inhibition of IKZF1 HTRF signal": -34.1},
      {"smiles": "Nc1nnc(-c2cccc(Cl)c2Cl)c(N)n1", "inhibition of IKZF1 HTRF signal": -57.4},
      {"smiles": "CC(C)COCC(CN(Cc1ccccc1)c1ccccc1)N1CCCC1", "note": "(stereo not drawn) [bepridil]", "inhibition of IKZF1 HTRF signal": 21.1},
      {"smiles": "CO[C@H]1/C=C/O[C@@]2(C)Oc3c(C)c(O)c4c(O)c(c5c(c4c3C2=O)=NC2(CCN(CC(C)C)CC2)N=5)NC(=O)C(C)=CC=CC(C)[C@H](O)[C@@H](C)[C@@H](O)[C@@H](C)[C@H](OC(C)=O)[C@@H]1C", "note": "(stereo partly drawn) [Rifabutin]", "inhibition of IKZF1 HTRF signal": 0.83},
      {"smiles": "C/C(=N/Nc1nnc2c(n1)[nH]c1c(C)cccc12)c1ccccn1", "inhibition of IKZF1 HTRF signal": 45.9},
      {"smiles": "OC1=C(C[C@]([C@](CO)=O)(O)C[C@@H]4O[C@@]5([H])C[C@H](N)[C@H](O)[C@H](C)O5)C4=C(O)C3=C1C(C2=CC=CC(OC)=C2C3=O)=O", "note": "[doxorubicin]", "inhibition of IKZF1 HTRF signal": -9.64},
      {"smiles": "CCc1nc(N)nc(N)c1-c1ccc(Cl)cc1", "inhibition of IKZF1 HTRF signal": 18},
      {"smiles": "COc1cc([C@@H]2c3cc4c(cc3[C@@H](O[C@@H]3O[C@@H]5CO[C@@H](C)O[C@H]5[C@H](O)[C@H]3O)[C@H]3COC(=O)[C@H]23)OCO4)cc(OC)c1O", "note": "[Etoposide]", "inhibition of IKZF1 HTRF signal": -29.2}
    ]}
  ]
}
